Compounds without any hit were thinned out: in the full panel of roughly 83,000, 20% have a hit.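 Single-concentration screen, 48 h exposure, 96-well plates. Endpoint: percent growth. Below 10 = active.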 Values without a mark were called inactive. Calls of active or inactive are those of the source.
What was measured:
Assay in all cases: NCI-60 one-dose screen, 48 h (100 = growth as untreated, 0 = no growth, -100 = all killed)
Conditions in all cases: 10 µM
HCT-15 colon = test system: HCT-15 colon
SNB-75 CNS = test system: SNB-75 CNS
SNB-19 CNS = test system: SNB-19 CNS
U251 CNS = test system: U251 CNS
PC-3 prostate = test system: PC-3 prostate
SK-MEL-5 melanoma = test system: SK-MEL-5 melanoma
UACC-62 melanoma = test system: UACC-62 melanoma
LOX IMVI melanoma = test system: LOX IMVI melanoma
SK-MEL-28 melanoma = test system: SK-MEL-28 melanoma

Row | Compound | growth (HCT-15 colon) | growth (SNB-75 CNS) | growth (SNB-19 CNS) | growth (U251 CNS) | growth (PC-3 prostate) | growth (SK-MEL-5 melanoma) | growth (UACC-62 melanoma) | growth (LOX IMVI melanoma) | growth (SK-MEL-28 melanoma)
1 | CC(C)C1=C[C@@]23CC[C@@H]4[C@](C)(CCC[C@]4(C)C(=O)NCc4ccccc4)[C@H]2C[C@@H]1[C@H]1C(=O)OC(=O)[C@H]13 | 9.01% (active) | 69.6% | 37.9% | 25.1% | 33.3% | 72.2% | 50.2% | -8.46% (active) | 68.1%
2 | N#Cc1c(NC(=O)c2ccc(C(O)(C(F)(F)F)C(F)(F)F)cc2)sc2c1CCC(=O)C2 | -68.7% (active) | 16.9% | -15.9% (active) | -91.1% (active) | -44.8% (active) | -99.1% (active) | -88.3% (active) | -96.4% (active) | -87.1% (active)
3 | COc1ccc(-c2nc(-c3ccccc3)c(-c3ccccc3)n2-c2ccc(S(=O)(=O)Nc3ncccn3)cc2)cc1OC | 53.6% | 88.5% | 74.9% | 71.8% | 63.7% | 65.7% | 83.6% | 65.2% | 92.3%
4 | N#Cc1c(-c2ccc(Cl)cc2)cc(-c2ccccc2)nc1OCc1ccccc1 | 36.1% | 74.7% | 89.8% | 60.2% | 40.1% | 54% |  | 65.7% | 86%
5 | COc1ccc(CCN2C(=O)/C(=C/c3csc(C#N)n3)SC2=S)cc1OC | -45.4% (active) | 71.7% | 80% | 89.8% | 71.6% | 74.2% | 46.8% | -62.7% (active) | 18.9%
6 | Cc1cc(C(F)(F)F)ccc1C(=O)Nc1sc2c(c1C#N)CCC(=O)C2 | -69.5% (active) | -5.51% (active) | -2.98% (active) | 12% | 4.6% (active) | -98.9% (active) | -81.3% (active) | 2.84% (active) | -83.9% (active)
7 | COc1ccc(C2NC(=S)NC(C)=C2C(=O)OC(C)C)cc1OC (configuration not stated) | 105% | 94.9% | 98.9% | 102% | 96% | 98.9% | 90.5% | 99.3% | 109%
8 | COc1cccc(/C=C2\N=C(C)N(CCc3ccc(S(N)(=O)=O)cc3)C2=O)c1 | 105% | 98% | 95.1% | 99.9% | 98.4% | 102% | 94% | 97.4% | 105%
9 | Nc1nnc(-c2c[nH]c3ccc(F)cc23)c(-c2c[nH]c3ncccc23)n1 | 69.3% | 29.1% | 33.9% | 37.6% | 67.5% | 63.7% | 51.7% |  | 71.3%
10 | CCCn1c(=O)c2[nH]c(-c3ccc(OCc4nc5ccc(F)cc5[nH]4)cc3)nc2n(CCC)c1=O | 28.7% | -23.5% (active) | 50.4% | 0.191% (active) | 36.3% | -22.5% (active) | 3.86% (active) | -29.3% (active) | 38%
11 | NC(=Nc1ccc(OCCCCCCCCn2ccnn2)cc1)c1ccccc1 | 15.8% | 61.2% | 41.7% | 12.2% | 35.8% |  | 41.8% | 26.6% | 49.2%
12 | CO[C@H]1CSS[C@@H]1Cn1nc(-c2ccc(Oc3ccccc3)cc2)c2c(N)ncnc21 | 22.1% |  | 29.6% | 24.6% | 41.2% |  | -69.5% (active) | 36.8% | -35.8% (active)
13 | CCCCCCCCCCCCCCCCCCCC(=O)NCCc1c[nH]c2ccc(O)cc12 | 96.2% | 129% | 104% | 99% | 73.4% | 110% | 99.7% | 76.7% | 106%
14 | N#Cc1ccc(-c2nn(-c3ccc(C(=O)O)cc3)cc2CNc2ccc(Cl)cc2)cc1 | 47.3% | 107% | 75.9% | 76.8% | 65.2% | 76% | 61.2% | 60.8% | 77.6%
15 | O=C(Nc1ccc(Cl)c(C(F)(F)F)c1)c1cncc(C#Cc2cnc3ccc(N4CCOCC4)nn23)c1 | 15.8% | -1.28% (active) | -10.8% (active) | 20.2% |  | 4.01% (active) | -10.3% (active) | -48.9% (active) | 0.817% (active)
16 | COc1ccc2ncc(C#Cc3cncc(C(=O)Nc4ccc(CN5CCN(C)CC5)c(C(F)(F)F)c4)c3)n2n1 | -91.3% (active) | -91.1% (active) | -86.2% (active) | -59.8% (active) | -59.6% (active) | -100% (active) | -79.6% (active) | -94.6% (active) | -91.8% (active)
17 | Cn1cc(-c2cc(N)n3nc(-c4c[nH]c5ccc(Br)cc45)cc3n2)c2cccnc21 | -77% (active) | -73.1% (active) | -83.5% (active) | -83.9% (active) |  |  | -93.9% (active) | -95.6% (active) | -95.8% (active)
18 | O=c1oc2ccc(-c3ccc(F)cc3F)cc2c(=O)n1-c1ccc(F)c(Cl)c1 | -23.6% (active) |  | 12.5% | 7.08% (active) | 5.69% (active) | -91.6% (active) | -60.2% (active) | -69.9% (active) | -21% (active)
19 | COc1ccc(-c2nc(S(=O)(=O)c3ccc(C)cc3)c(S(C)(=O)=O)o2)cc1 | -72.6% (active) | 43.6% | 65.5% | -90.3% (active) | 20.8% | 10.1% | -58.2% (active) | -89.1% (active) | -98.2% (active)
20 | COc1cc2c(c(OC)c1OC)C(=O)CC(c1cccc(NC(=O)c3cccc(N)c3)c1)O2 (configuration not stated) | 64.9% | 77.6% | 86.1% | 81.1% | 70.9% | 61.9% | 70.2% |  | 100%
21 | O=C1NC(=NC2CCCCCC2)N/C1=C\c1ccc2ncoc2c1 | 13% |  | 29.7% | 32.7% | 53.8% | 21.1% | 19.3% | 22.2% | 27.5%
22 | COc1cc(C2CC(c3ccccc3)=Nc3c(N)nc(N)nc3N2)ccc1Oc1nc(Nc2ccc(F)cc2)nc(N(C)C)n1 (configuration not stated) | 20.8% | 61% |  | 56.3% | 40.7% | -97.8% (active) | 48.5% | 23.2% | 67.8%
23 | O=C(NCCCCCCCCCC[P+](c1ccccc1)(c1ccccc1)c1ccccc1)c1ccc(-n2nc(-c3ccccc3O)nc2-c2ccccc2O)cc1 | -90.4% (active) | -27.1% (active) | -93.9% (active) | -50% (active) | -48.3% (active) |  | -88.9% (active) | -96.9% (active) | 
24 | COc1ccc2c(c1)N=C(C(=O)O)/C2=C/c1sc(Nc2ccc(O)cc2)nc1O | 53.9% | 67.2% | 70.1% | 67.7% | 76% | 83% | 42.9% | 49.2% | 80.5%
25 | Cc1noc2c(Cc3ccccc3)nn(CC(=O)N/N=C/c3ccc(F)cc3)c(=O)c12 | 94.1% | 9.02% (active) | 32.4% | 42.8% | 65.6% | 76% | 94% | 36.3% | 90.4%
26 | O=c1[nH]c2ccccc2cc1CSc1ccc(Nc2nccc(-c3ccc4c(c3)OCO4)n2)cc1 | 84.1% | 105% | 88.7% | 75.8% | 88.9% | 94.5% | 96.2% | 58.7% | 105%
27 | O=C(NO)c1ccc(Cn2ccc3c(Nc4ccccc4)ncnc32)cc1 | -55.5% (active) | 44.3% | -30.4% (active) | -38.9% (active) | 15% | -67.2% (active) | -49.3% (active) | -91.9% (active) | 5.83% (active)
28 | O=C(O)CCCCCCCCCCN1C(=O)/C(=C/c2cnc(-c3ccc(Cl)cc3)s2)SC1=S | 26.3% | 73.3% | 27.1% | -13% (active) | 25.4% | 27.4% | 0.545% (active) | 5.11% (active) | 40%
29 | COc1cc(/C=C/C(=O)c2ccc(C(F)(F)F)cc2)ccc1Oc1nc(Nc2ccc(F)cc2)nc(N(C)C)n1 | 70% | 99.7% | 83% | 74.2% | 76% | 61.7% | 57.7% | 46.9% | 85.9%
